# S1P4 antag = antagonists of human S1P4 receptor. AID 1510. inhibition, % at 4.98 µM. actives 0.26% (n = 220,000). O95977. S1P4-expressing cells, antagonist mode, reporter read-out; in the data active means inhibition above about 29%;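 further: 0% = wells stimulated with agonist and 100% = vehicle wells without agonist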
# S1P4 agonist = agonists of human S1P4 receptor. O95977. S1P4-expressing cell line, agonist reporter assay. activation, % at 4.98 µM. actives 0.35% (n = 220,000). AID 1509; in the data active means activation above about 11%;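 further: 0% = DMSO vehicle and 100% = reference agonist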
# ROMK mod = modulators of human ROMK potassium channel; AID 1918; Tet-inducible ROMK, thallium flux fluorescence; actives lie on both sides; P48048; actives 2% (n = 130,000); B-score at 10 µM;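 active means signal ratio slope over the read window, or its plate-corrected B-score, at least 3 SD from the plate mean, either direction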;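 further: B-score of the F/F0 ratio slope over 7 to 12 s after thallium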
# Target sequence (P48048 whole entry, looked up): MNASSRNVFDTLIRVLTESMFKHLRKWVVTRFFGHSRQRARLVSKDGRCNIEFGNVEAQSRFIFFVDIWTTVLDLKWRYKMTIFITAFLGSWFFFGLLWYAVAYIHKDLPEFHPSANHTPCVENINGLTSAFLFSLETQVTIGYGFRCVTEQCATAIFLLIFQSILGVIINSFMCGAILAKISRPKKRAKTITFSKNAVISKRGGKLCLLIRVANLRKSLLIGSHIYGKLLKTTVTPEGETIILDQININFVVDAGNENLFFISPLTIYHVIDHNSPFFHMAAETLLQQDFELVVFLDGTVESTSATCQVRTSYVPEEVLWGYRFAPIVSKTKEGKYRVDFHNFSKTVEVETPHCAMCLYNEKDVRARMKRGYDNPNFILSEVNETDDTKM
# Cl transport mod = modulates chloride dependent transport by human KCC2 | Q9H2X9 | KCC2 cells, thallium flux FluoZin-2 fluorescence | B-score of Tl+ flux slope (higher = more flux/activation; lower = inhibition) at 10 µM | actives 2.2% (n = 190,000);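 active means thallium flux slope and its plate-corrected score both differing from the plate sample mean at a set confidence after two filtering rounds, in either direction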;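 further: slope of fluorescence scaled to starting intensity during 10 to 20 s after thallium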
# S1P3 antagonist = blocks the human S1P3 receptor. Q99500. CHO S1P3 NFAT-BLA reporter, FRET fluorescence, antagonist mode. inhibition, % at 4.98 µM. actives 0.27% (n = 170,000). AID 485;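 active means inhibition above the plate cutoff, the mean inhibition of test wells on that plate plus 3 SD, cut at about 28% in these data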;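 further: cells challenged with S1P at its EC80 of 0.8 µM; blue over green emission ratio from cleaved BLA substrate after 4 h stimulation; 0% = S1P-stimulated wells and 100% = unstimulated DMSO-only wells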
# RAM inhibit = blocks the yeast RAM network; AID 868; actives 1.8% (n = 190,000); S. cerevisiae dse1pr::URA3 reporter, 5-FOA growth OD615, 2 d; analog-sensitive cbk1-as2 kinase mutant strain; inhibition, % at 50 µM;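 active means inhibition above a set limit, 3 SD over mean compound inhibition, cut at about 8.4% in these data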;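 further: 0% = DMSO-only wells with no growth and 100% = 10 µM 1-NA-PP1 full growth; inhibition rescues growth on 5-FOA so higher OD means more RAM inhibition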
# Numbers without * were called inactive; · = no result given. Rows were chosen to be rich in hits. Some 5.1% of all compounds tested hit in one or more screens of this group.
SMILES,S1P4 antag,S1P4 agonist,ROMK mod,Cl transport mod,S1P3 antagonist,RAM inhibit
O=C(Nc1ccccc1C(=O)N/N=C/c1ccco1)c1ccccc1,-2,0,0.2,7.8*,-5,1
O=C(Nc1nnc(-c2cccs2)o1)c1cccc(F)c1,-1,-1,·,26*,-9,·
O=C(C1=C[C@H](C2CC2)C[C@H](OCCCCO)O1)N1CCOCC1,7,2,·,-0.032,-7,4
COc1ccc(NS(=O)(=O)c2cc(NC(=O)c3cc(=O)c4ccccc4o3)ccc2OC)cc1,-1,1,-1.2,-1.2,-10,9.6*
O=C(OC[C@@H]1CCCN2CCCC[C@H]12)c1cc2ccccc2oc1=O,-4,-1,-0.011,0.35,-26,1
COc1ccc(/C=C2\N=C(SC)N(c3ccccc3OC)C2=O)cc1,-19,-1,-0.13,-0.42,16,8.4*
Cc1ccc(Cl)cc1N1CCN(Cc2nc3ccsc3c(=O)[nH]2)CC1,11,-2,-0.22,0.028,·,0
CCn1c(CNC(=O)COc2ccc(C(C)C)cc2)nnc1SCC(=O)Nc1ccc(F)cc1,3,2,·,-2.3,·,10.0*
CC(C)OC(=O)/C(=C/c1ccc2c(c1)c1ccccc1n2C)NC(=O)c1ccccc1,-23,3,-0.31,-2.1,19,6
CCCCCCn1c(=O)c(-c2ccccc2)c(O)c2ccccc21,2,-3,0.027,·,·,9.5*
COc1ccc(OC)c(-c2csc(NC(=O)Cc3cccs3)n2)c1,1,-1,0.25,-0.069,5,8.6*
CCCn1cc(NC(=O)c2cc(-c3ccccc3)on2)cn1,-19,-3,5.6*,·,·,0
CCc1ccc(N2C(=O)CC(NNc3nc4ccccc4s3)C2=O)cc1 (centres undefined),6,-1,·,-0.0055,4,4
CCn1c2ccccc2c2cc(NC(=O)c3cc(OC)cc(OC)c3)ccc21,7,-2,1.4,1,-5,8.6*
COc1ccc(CCNc2oc(Cc3cccc4ccccc34)nc2C#N)cc1OC,-9,-2,·,-2.9,-1,6
Cc1cc(C)n(-c2c(C)[nH]c3ccccc23)n1,0,1,0.76,-0.16,-6,0
COC(=O)c1c(NC(=S)Nc2ccc(CC(=O)O)cc2)sc(C)c1C,3,0,1.1,0,-3,10*
CC1(C)CCCN(C(=O)N2c3ccccc3Sc3ccccc32)C1,-11,-1,·,0.012,·,11*
CCCCOC(=O)Nc1cccc(Cl)c1C,-16,-5,-0.33,·,·,-1
O=C(NCCCCc1ccccc1)C1CC(c2cc(C(F)(F)F)cc(C(F)(F)F)c2)=NO1 (centres undefined),·,·,·,0.45,·,·
CCn1c(=O)c(C(=O)CN2CCOCC2)c(N)n(Cc2ccccc2)c1=O,11,-1,·,0.92,77*,1
COc1ccc(-c2cc(=Nc3ccc(C(=O)O)cc3)c3cc(C)ccc3o2)cc1,-4,1,0.25,-4,-5,0
O=C(NCc1ccco1)c1cc2sccc2n1Cc1ccccc1,-8,-1,·,-0.49,28,9.9*
O=C(NCc1ccco1)c1sc(=S)n2c1[nH]c(=O)c1ccccc12,-13,0,-3.7*,·,·,3
COc1ccc(CCNc2oc(COc3ccc(Br)cc3)nc2C#N)cc1OC,3,-4,·,·,·,10.0*
SMILES,S1P4 antag,S1P4 agonist,ROMK mod,Cl transport mod,S1P3 antagonist,RAM inhibit
COc1ccc(/C(C)=N/NC(=O)CNC(=O)CCc2ccccc2)c(OC)c1,-5,0,·,-2.9,-19,·
C/C(=N/NC(=O)c1cc2ccccc2cc1O)C1C(=O)c2ccccc2C1=O,-6,-1,4.8*,-2.8*,·,1
CCOC(=O)c1ccc(NC(=O)c2nc[nH]c2C(=O)N[C@@H](CC(C)C)C(=O)OCc2ccccc2)cc1,·,·,·,0.41,·,·
COc1cccc(-c2nc(CS(=O)(=O)CC(=O)NCCCOC(C)C)c(C)o2)c1,-20,1,·,0.44,2,-1
CC1CCN(S(=O)(=O)c2ccc(C(=O)NNC(=O)C3CC3)cc2)CC1,6,2,0.66,1.1,-7,3
O=C(Nc1cc(Cl)ccc1Oc1ccccc1)c1ccccc1F,-9,-1,·,0.68,-15,1
CCn1c(CNc2ccc(OC)cc2)nnc1SCC(=O)Nc1ccc(F)cc1,-9,1,-0.29,0.018,·,1
C/C(=N\OCC(=O)NC12CC3CC(CC(C3)C1)C2)c1cc2ccccc2o1,-4,-3,·,0.48,3,5
COC(=O)C1=C(C)N=c2s/c(=C/c3cccs3)c(=O)n2C1c1cccs1 (centres undefined),-1,-1,0.025,·,-5,9.2*
COc1ccc(N2C(=O)CC2(C#N)c2ccc(OCc3ccccc3)cc2)cc1 (centres undefined),-3,2,0.54,-1.1,4,11*
O=C(Nc1ccc(Br)c2cccnc12)c1ccc(Cn2cc(Cl)cn2)o1,1,2,0.55,2,-20,11*
O=C1c2ccccc2C(=O)N1CCCN1CCN(CCCN2C(=O)c3ccccc3C2=O)CC1,-2,0,-0.32,-2,·,·
O=C(Nc1ccc(C(F)(F)F)cc1)c1cc(S(=O)(=O)NCC2COc3ccccc3O2)ccc1F (centres undefined),-3,-1,-0.69,-0.21,-8,8.4*
O=C1CS/C(=N/N=C/c2cccs2)N1Cc1ccc(F)cc1,-3,0,·,-0.31,11,·
COc1ccc(-c2nc(C#N)c(NCc3ccc(F)cc3)o2)cc1OC,-8,-1,0.41,·,17,8.9*
COc1ccc(NC(=O)c2cc(S(=O)(=O)NCC3COc4ccccc4O3)ccc2F)cc1 (centres undefined),-11,-2,·,-2.7,-9,2
Cc1cc(C(=O)COC(=O)CC2Sc3ccccc3NC2=O)c(C)n1-c1ccccc1 (centres undefined),-1,-2,0.21,-0.71,-10,3
O=C(NCc1cccnc1)C(=O)Nc1ccc([N+](=O)[O-])cc1,-10,0,0.68,0.013,-23,2
CCc1ccc2oc(-c3ccc(OC)cc3)cc(=Nc3cccc(C(=O)O)c3)c2c1,0,1,2.3*,-7.2*,-9,7
CCOc1ccc(C(C)=O)cc1COc1ccc(-n2cnnn2)cc1,4,-1,·,-0.0093,24,8.7*
Cc1cc(C(=O)Nc2sc3c(c2C#N)CCCC3)no1,-6,0,3.6*,3.7*,-13,5
CCN=c1scc(-c2ccccc2)n1/N=C/c1ccccn1,-6,-1,·,-3.8*,2,1
CC1(/[N+]([O-])=C\c2ccccc2F)CCCCC1=O (centres undefined),-5,1,0.43,-0.15,4,·
CCOC(=O)c1c(NC(=S)Nc2ccc(Cl)cc2)sc(C)c1C,0,-2,0.57,-0.0027,·,5
O=C(Cn1cnc([N+](=O)[O-])n1)N/N=C/c1cc(Cl)ccc1O,-1,0,-1.3,0.39,-12,-2
